# D2 PAM-1 – potentiates the human D2 dopamine receptor allosterically. AID 624464. potentiation, % (no concentration beside the values). P14416. DiscoveRx D2 beta-arrestin cells, luminescence, 90 min; 100% = 57 uM dopamine signal. 360,000 compounds, 0.23% hits; in the data active = potentiation above about 50%; inconclusive = mostly about 30% to 49%
# Target sequence (P14416 whole entry, looked up): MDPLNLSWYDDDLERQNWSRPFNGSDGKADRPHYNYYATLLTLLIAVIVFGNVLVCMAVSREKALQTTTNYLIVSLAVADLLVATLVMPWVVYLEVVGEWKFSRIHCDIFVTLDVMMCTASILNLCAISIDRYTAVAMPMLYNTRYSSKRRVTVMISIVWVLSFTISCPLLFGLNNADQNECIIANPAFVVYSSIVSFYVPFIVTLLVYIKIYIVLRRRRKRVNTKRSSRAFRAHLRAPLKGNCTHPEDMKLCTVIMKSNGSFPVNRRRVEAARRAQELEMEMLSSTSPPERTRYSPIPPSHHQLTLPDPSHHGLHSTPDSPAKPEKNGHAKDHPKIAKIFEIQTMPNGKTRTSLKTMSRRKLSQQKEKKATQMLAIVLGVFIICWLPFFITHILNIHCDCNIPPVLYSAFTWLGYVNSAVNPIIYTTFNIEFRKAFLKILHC
#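 PathHunter beta-arrestin assay in DiscoveRx D2 cells. Compounds were added with an EC20 of dopamine (50 nM final) for 90 min at 37 deg C. Luminescence was read 1 h after detection reagent, with 57 uM dopamine as the EC100 control.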
# D2 ag-1 – agonists of human D2 dopamine receptor; P14416; HEK293 T-REx D2 cells, calcium flux agonist mode; activation, % at 2 µM; 340,000 compounds, 0.53% hits;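 active = activation over 3 SD above normal in the single-dose calcium agonist read, cut at about 30% in these data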; note: 0% is about no effect
#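 HEK293 Trex D2 cells, tetracycline-induced, o/n 30 C 5% CO2; no-wash Ca dye, RT 30–90 min; 10-cycle baseline, 23 nl cpd added, kinetic Ca read 180 s; agonist hits = positive Ca response.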
# D2 PAM-2 – positively modulates the human D2 dopamine receptor allosterically; AID 485347; 340,000 compounds, 0.34% hits; potentiation, % at 10 µM; P14416; HEK293 T-REx D2, calcium flux, EC20 dopamine potentiation;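 active = potentiation over 3 SD above the plate norm, cut at about 30% in these data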; note: 0% is about no effect
#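 Using a no-wash calcium dye in inducible, force-coupled HEK293 Trex cells expressing D2, we tracked fluorescence each second for 180 s after compound, then for 180 s after EC20 dopamine to detect augmented signalling.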
# D2 antagonist – D2 dopamine receptor (human) antagonism; P14416; HEK293 TREx D2 cells, calcium flux, dopamine EC80; inhibition, % at 10 µM; 340,000 compounds, 2% hits; AID 485344; in the data active = inhibition above about 30%; inactive = below that, where a call was filed; note: 0% is about no effect
#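 Dopamine at EC80 is the agonist stimulus; test compounds precede it by 180 s. Calcium flux read kinetically in a force-coupled, inducible HEK293 T-REx D2 cell line.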
# D2 ag-2 – activates the human D2 dopamine receptor; 360,000 compounds, 0.084% hits; DiscoveRx PathHunter D2 beta-arrestin, luminescence, 90 min; 100% = 57 uM dopamine signal; activation, % (test concentration not listed); in the data active = activation above about 40%; inconclusive = between about 15% and that limit
#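 DiscoveRx PathHunter D2 beta-arrestin cells (2,100/well) attached overnight, then compound-stimulated 90 min at 37 C in HBSS/10 mM HEPES/0.1% Tween-20 buffer; beta-galactosidase complementation read by luminescence after 1 h at ambient temperature. Dopamine 57 uM final (EC100) as control.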
# D3 ag – confirmation of human D3 dopamine receptor agonists, beta-arrestin. shares compounds with D2 ag-1. DiscoveRx D3 beta-arrestin cells, luminescence, 90 min. Potency, µM (highest dose often 76.9 µM), inactives show at the top dose activation, most hits filed as activators. 2,300 compounds, 4% hits. AID 720506;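 note: potency is the fitted concentration of half-maximal effect; 100% = dopamine control response; nearly all actives have a fitted effect of over 70% in size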
# D2 ag-3 – activates human D2 dopamine receptor in D3 counterscreen | shares compounds with D2 ag-1 | DiscoveRx PathHunter D2 beta-arrestin, luminescence, 90 min; response scale: percent relative to full dopamine signal | Potency, µM (top dose mostly 76.9 µM), inactives show top-dose activation, actives largely listed as activators | 2,300 compounds, 5.9% hits; note: potency is the fitted concentration of half-maximal effect; % of control where 0% means no effect; nearly all actives have a fitted effect of over 70% in size
# Starred values were filed as active, the others as inactive; ? = inconclusive; . = no result shown. The list is not random: actives were taken first. Their share in the collection is about 2.4%. Unless noted, calls come from the whole dose curve; as a rule, active = well fitted activation curve with a large enough effect; inconclusive = small, poorly fitted or top-dose-only effect; inactive = flat fitted curve, though single readings scatter.
SMILES,D2 PAM-1,D2 ag-1,D2 PAM-2,D2 antagonist,D2 ag-2,D3 ag,D2 ag-3
COc1ccc(/C=C2\CCCC3C2=NN(C(=O)CSc2ncn[nH]2)C3c2ccc(OC)cc2)cc1 (configuration not stated),-8.5,-0.3,-16.4,4.5,6.1,.,.
Cc1ccc(C)c(NC(=O)c2cnc3sc(N4CCOCC4)nn3c2=O)c1,.,0.0,12.7,.,.,.,.
CC(C)C[C@@H](CO)N1CCN(CCCc2ccccc2)CCC1=O,-7.3,-0.8,7.6,34.7*,-2.0,-1.3%,17.9%
O=C(NCCCN1CCCC1=O)c1ccc(NS(=O)(=O)c2ccc(F)cc2)cc1,-3.7,2.3,4.2,-4.0,3.9,-8.7%,-1.7%
c1ccc(CCCN2CCN(c3ccccn3)CC2)cc1,0.4,75.9*,-19.2,75.5*,1.1,?,?
CCCc1cc(=O)oc2c3c(cc(OCC(=O)N[C@@H](CSC)C(=O)O)c12)OC(C)(C)CC3,-4.4,0.0,0.5,5.0,-2.5,.,.
C=CCNC(=S)NCc1ccccc1,-9.9,-1.1,2.4,-2.7,-4.0,.,.
O=C(C1CCN(c2nnc(N3CCCC3=O)s2)CC1)N1CCN(Cc2ccc3c(c2)OCO3)CC1,4.0,57.0*,-5.1,1.0,2.7,1.5%,26.0%
OC(COc1ccc(Cl)c2ccccc12)CN1CCN(c2ccccn2)CC1 (configuration not stated),-24.3,53.6*,-21.4,35.5*,4.7,14.1µM*,?
Cc1c(Cc2ccccc2)c(=O)oc2c(O)c(O)ccc12,18.1,54.1*,-12.8,33.8*,9.6,?,23.4%
CC(C)OC(=O)CN1C(=O)S/C(=C/c2ccc(N3CCCCC3)o2)C1=O,15.2,16.7,4.5,1.8,1.6,10.6%,-1.1%
O=[N+]([O-])c1c(NCCO)cc(N2CCN(Cc3ccc4c(c3)OCO4)CC2)c2nonc12,-24.7,40.2*,-18.9,-12.1,-2.6,-0.6%,13.0%
CC(=O)NC1CC2CCCC(C1)N2C(=O)Nc1c(C)cccc1C (configuration not stated),-5.7,.,.,.,0.7,.,.
CCOC(=O)N1CCC(Nc2c(NCCN3CCN(c4ccccc4F)CC3)c(=O)c2=O)CC1,-11.2,42.8*,-9.2,23.5,2.5,?,2.9%
Cn1c2c(c(=O)n(C)c1=O)C(C(F)(F)F)(C(F)(F)F)N=C(c1ccc(Cl)cc1)N2,?,5.4,17.8,1.2,4.4,?,0.6%
CCOc1ccc2oc(=O)cc(CN3CCN(c4ccc(OC)cc4)CC3)c2c1,.,1.2,-1.6,.,.,.,.
O=C(CSc1ncn[nH]1)N1N=C2/C(=C/c3ccccc3)CCCC2C1c1ccccc1 (configuration not stated),9.4,41.3*,-13.6,33.3*,11.7,6.3%,?
CC(C)COC(=O)n1c(SCC(N)=O)nc2ccccc21,-19.1,-2.4,0.7,-21.2,-2.5,.,.
CC(NC(=O)CN1CCN(c2ncccn2)CC1)c1ccc(F)cc1 (configuration not stated),-31.8,60.1*,-16.4,15.6,7.6,10.6%,18.6%
CCCSc1nnc2c(n1)OC(c1sccc1C)Nc1ccccc1-2 (configuration not stated),.,-2.4,10.4,.,.,.,.
COc1ccc(CNCC2COc3ccccc3O2)cc1 (configuration not stated),-26.2,62.8*,-34.3,139.9*,-5.9,14.6%,9.5%
CCCC(=O)Oc1ccc2c(C)cc(=O)oc2c1,-23.1,-1.0,1.1,-0.1,-3.3,.,.
CC1(c2ccc(OC(F)F)cc2)NC(=O)N(CC(=O)Nc2ccc(F)cc2)C1=O (configuration not stated),-0.2,18.7,7.1,-3.6,-0.6,.,.
CCOC(=O)c1ccn(-c2nc(-c3cccc(OC)c3)cc(C(F)(F)F)n2)n1,.,-0.7,-6.0,.,.,.,.
COC(=O)c1ccccc1-c1ccc(/C=N/NC(=O)c2cc3ccccc3o2)o1,-27.9,0.4,-17.3,-13.9,-1.7,.,.
SMILES,D2 PAM-1,D2 ag-1,D2 PAM-2,D2 antagonist,D2 ag-2,D3 ag,D2 ag-3
CCN(CC)CCN(C)C1CCC(c2ccccc2)CC1 (configuration not stated),-15.7,46.3*,-18.4,-6.5,-2.5,-5.1%,3.1%
CCCN1C(=O)/C(=C/c2ccc(N3CCOCC3)cc2)NC1=S,-13.5,23.6,.,0.6,-4.7,.,.
Cc1cn2c(=O)c(C(=O)N3CCN(c4ccccc4)CC3)cnc2s1,-23.0,0.3,6.1,-12.0,-2.5,-8.5%,-1.9%
COCCNCCCOc1ccc(Cl)cc1Br,-14.8,0.6,-22.7,-1.7,-2.3,.,.
Cc1ccc(OCCN2CCN(C(=O)CCC(=O)Nc3nnc(C)s3)CC2)cc1,-16.3,4.2,12.5,6.4,0.8,?,1.3%
Cc1cc(N2CCN(C)CC2)nc2ccc(NC(=S)NCCN3CCc4ccccc4C3)cc12,-20.4,-0.8,-25.0,14.5,-0.4,.,.
O=C1C2CC=CCC2C(=O)N1c1ccc(N2CCN(c3ccccn3)CC2)c([N+](=O)[O-])c1 (configuration not stated),7.0,26.4,-22.0,17.7,1.9,?,8.5%
COCCN(CCOC)C(=O)c1cc2c(=O)n3ccccc3nc2n1C,.,0.6,-7.4,.,.,.,.
COc1ccc(CCNC(=O)C2C3CCC(C3)C2C(=O)O)cc1OC (configuration not stated),-2.8,0.2,3.8,-3.7,7.2,.,.
N/C(=N\OC(=O)c1ccccc1Cl)c1ccc(Cl)cc1,26.4,.,.,.,?,.,.
O=C(Nc1cccc2ccccc12)N1CC=C(c2ccccc2)CC1,-1.9,34.0*,-20.5,-7.9,-0.6,?,18.7%
FC(F)(F)c1ccc(Oc2ccccc2Cl)nc1,-1.1,1.8,8.3,6.9,-3.4,.,.
Cc1cccc(NC(=O)NCCN2CCN(c3ccccc3)CC2)c1C,-29.0,56.6*,-25.8,57.0*,4.7,11.8%,3.8%
Cc1ccc(OCCn2c(C3CC(=O)N(Cc4ccc(F)cc4)C3)nc3ccccc32)c(C)c1 (configuration not stated),.,.,8.7,.,.,.,.
COCCn1c(CCC(=O)O)ccc1-c1cccs1,2.0,0.0,1.0,0.4,-3.9,.,.
OC(COCC1COc2ccccc2O1)CN1CCN(c2ccccc2F)CC1 (configuration not stated),-9.5,59.5*,-23.1,83.6*,7.5,?,?
